D2 ag-1 = activates the human D2 dopamine receptor; HEK293 T-REx D2 cells, calcium flux agonist mode; activation, % at 2 µM; actives 0.53% (n = 340,000);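 active = activation over 3 SD above normal in the single-dose calcium agonist read, cut at about 30% in these data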; also: 0% is about no effect
Target sequence (P14416 whole entry, looked up): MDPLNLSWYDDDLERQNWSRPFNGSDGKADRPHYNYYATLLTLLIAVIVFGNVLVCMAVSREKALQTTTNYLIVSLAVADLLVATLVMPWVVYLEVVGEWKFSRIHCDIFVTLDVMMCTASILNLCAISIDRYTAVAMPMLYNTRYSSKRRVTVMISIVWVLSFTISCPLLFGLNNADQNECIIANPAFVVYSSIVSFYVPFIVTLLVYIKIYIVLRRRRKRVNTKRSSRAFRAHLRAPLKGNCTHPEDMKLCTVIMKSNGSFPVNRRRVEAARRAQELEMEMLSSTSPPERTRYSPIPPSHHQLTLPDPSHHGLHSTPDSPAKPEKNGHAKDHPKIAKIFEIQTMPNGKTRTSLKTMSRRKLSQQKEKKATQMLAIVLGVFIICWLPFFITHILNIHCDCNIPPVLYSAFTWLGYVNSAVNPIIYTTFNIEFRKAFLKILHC
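In this primary screen, compounds producing a positive calcium signal within 180 s of addition to tetracycline-induced, force-coupled HEK293 Trex D2 cells are flagged; cells are dye-loaded with a no-wash calcium kit beforehand.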
D2 antag = D2 dopamine receptor (human) antagonism; P14416; HEK293 TREx D2 cells, calcium flux, dopamine EC80; inhibition, % at 10 µM; actives 2% (n = 340,000); AID 485344; in the data active = inhibition above about 30%; inactive = below that, where a call was filed; also: 0% is about no effect
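HEK293 T-REx D2 cells, tet-induced, calcium dye no-wash. Cpd pintool add, 180 s kinetic, then EC80 DA, 180 s kinetic. Ca flux read.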
D2 ag-2 = agonists of human D2 dopamine receptor (beta-arrestin); P14416; DiscoveRx PathHunter D2 beta-arrestin, luminescence, 90 min; 100% = 57 uM dopamine signal; activation, % (test concentration not listed); actives 0.084% (n = 360,000); AID 624465; in the data active = activation above about 40%; inconclusive = between about 15% and that limit
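Agonist mode: compounds alone added to overnight-plated D2 PathHunter cells for 90 min at 37 C, with 57 uM final dopamine (EC100) defining full response. Beta-arrestin recruitment detected by chemiluminescent reagent, read after 1 h at ambient temperature.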
D2 PAM-1 = positive allosteric modulators of human D2 dopamine receptor; P14416; HEK293 T-REx D2, calcium flux, EC20 dopamine potentiation; potentiation, % at 10 µM; actives 0.34% (n = 340,000); AID 485347;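 active = potentiation over 3 SD above the plate norm, cut at about 30% in these data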; also: 0% is about no effect
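Tetracycline-induced Hek293 Trex D2 cells, force-coupled to calcium, loaded with no-wash calcium dye. Compound added with 180 s kinetic read for agonism, then EC20 dopamine and a further 180 s read for potentiation.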
D2 PAM-2 = potentiates the human D2 dopamine receptor allosterically; DiscoveRx D2 beta-arrestin cells, luminescence, 90 min; 100% = 57 uM dopamine signal; potentiation, % (concentration not given with the values); actives 0.23% (n = 360,000); in the data active = potentiation above about 50%; inconclusive = mostly about 30% to 49%
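PathHunter D2 cells, attached overnight at 37 deg C, received compound in DMSO plus dopamine at EC20 (50 nM final) for 90 min at 37 deg C. Beta-arrestin recruitment was read as luminescence after 1 h with detection reagent at ambient temperature.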
An asterisk follows results filed as active; u = inconclusive; x = no result given; ! = not active in a repeat. Sampled rows, rich in hits. Any-hit rate of the full collection: about 2.4%.

SMILES	D2 ag-1	D2 antag	D2 ag-2	D2 PAM-1	D2 PAM-2
COc1cc2ccccc2cc1C(=O)NCC(c1cccs1)N(C)C (centres undefined)	-1	56*	-2	-13	-16
OC(CN1CCN(c2ccccc2Cl)CC1)c1ccccc1 (centres undefined)	7	86*	2	-21	-12
CC(C)CNC(=O)COC(=O)c1cccc(S(=O)(=O)NCC(F)(F)F)c1	0	8	-2	-2	-8
Cc1nn(-c2ccccn2)c2c1C(=O)C(Br)CC2 (centres undefined)	1	-2	u	0	54*
S=c1[nH]c(-c2ccccc2)cn1/N=C/c1cccc2ccccc12	0	33*	-16	-14	-30
OC1(c2cccc(F)c2)CCN(Cc2ccncc2)CC1	0	56*	-3	-22	-41
COc1ccc(NC2=C(C(C)=O)C(c3ccc(N(C)C)cc3)C(C(C)=O)C(C)(O)C2)cc1 (centres undefined)	0	-1	-4	1	51*
Cc1cc(C)c[n+](-c2nc3ccccc3nc2C(=C=[N-])C#N)c1	1	34*!	-2	-2	-2
O=C(CN1CCc2[nH]c3ccccc3c2C1)N1CCCCC1	1	23	-2	-12	-29
O=C(Oc1ccc(Br)cc1C(=S)N1CCOCC1)c1ccc([N+](=O)[O-])cc1[N+](=O)[O-]	1	-4	u	37*	56*
COc1n[nH]c(C(=O)Nc2cc(Cl)ccc2Cl)c1[N+](=O)[O-]	0	32*	-7	7	-3
CCOC(=O)c1cc(C(=O)NN)c(C)nc1C	x	x	0	x	-3
Cc1ccc2c(c1)c1c(n2CC(O)Cn2c(C)nc3ccccc32)CCCC1 (centres undefined)	1	9	3	-2	-4
COc1cccc(-c2nc(-c3ccccc3)c(-c3ccccc3)[nH]2)c1OCC(=O)O	1	-6	5	-4	65*
O=C(NNc1ccc(Cl)cc1)c1sccc1Cl	0	-6	-9	-2	-24
Cc1cc(C(=O)Nc2ccc(N3CCOCC3)cc2)c2ccccc2n1	1	-1	0	12	4
COc1ccccc1Nc1nc(-c2sc(NC(=O)c3ccccc3)nc2C)cs1	1	9	-2	-2	-8
COC(=O)Nc1ccc(S(=O)(=O)Nc2cc(C(F)(F)F)c[nH]c2=O)cc1	x	x	0	x	-10
COc1cccc(C(=O)CSc2nc3cccnc3n2C)c1	1	37*	1	-3	-3
CCOc1cc(N2CCOCC2)c(OCC)cc1NC(=O)C1=COCCO1	1	39*	-5	5	-3
CCc1cc(=O)oc2cc(C)cc(OCC(=O)N3CCC(C(=O)NC(C)C)(c4ccccc4)CC3)c12	1	53*	4	-13	3
COc1ccc(NC2CCCN(C(=O)CCN3CCCC3=O)C2)cc1OC (centres undefined)	1	-1	1	6	26
COc1ccc(-n2c(O)c(/C=N/n3cnnc3)c3ccccc3c2=O)cc1	x	x	4	x	-10
Cc1ccc(C(=O)NC2CCCCC2)cc1	0	62*	1	-12	-11
Cc1ccc(-c2nc3c4cnn(-c5cc(Cl)ccc5Cl)c4ncn3n2)cc1	0	x	x	-1	x
SMILES	D2 ag-1	D2 antag	D2 ag-2	D2 PAM-1	D2 PAM-2
OC(COc1ccccc1)CN1CCN(CC(O)COc2ccccc2)CC1 (centres undefined)	1	30*	-4	0	-4
CC(C)N=c1scc(-c2cccs2)n1/N=C/c1ccc(O)c(O)c1O	5	-8	u	4	55*
OC(COc1cccc2ccccc12)CN1CCCC1 (centres undefined)	0	-5	-1	73*	-11
O=c1cc2oc3cc(O)c(O)cc3c(-c3ccccc3[N+](=O)[O-])c-2cc1O	1	31*	-4	24	9
COc1ccc(OC)c(-c2nc(C(=O)NCCCN3CCOCC3)cc3c2[nH]c2ccccc23)c1	0	-7	-2	-18	-79
CCn1c(=O)c(CCC(=O)NCCN2CCOCC2)c(C)c2c(C)nn(-c3ccccc3)c21	-1	1	0	15	-10
Cc1ccc(Cc2nc3ccccc3nc2SCC(=O)N2CCC(C)CC2)cc1	0	x	x	8	x
